Data reported in the emibetuzumab library of Makowski et al. (2022).
This is one part of the list. How many sequences the whole screen found active is unknown.

B1: VH:VL chains; a variant is named by its letters at X, in order (parent)
chain 1: QVQLVQSGAEVKKPGASVKVSCKASGYTFTDYXMHWVRQAPGQGLEWMGXVNPNXXXTTYNQKFEGRVTMTTDTSTSTAYMELRSLRSDDTAVYYCARXNXLDXWGQGTTVTVSS
chain 2: DIQMTQSPSSLSASVGDRVTITCSVSSSVSSIYLHWYQQKPGKAPKLLIYSTSNLASGVPSRFSGSGSGTDFTLTISSLQPEDFATYYCQVYSGYPLTFGGGTKVEIK

Variants of: B1
Test: yeast display scFab, FACS + sequencing
Details: with MET
Procedure, shortened: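 A yeast surface library of scFab variants carrying heavy-chain CDR mutations went through two magnetic enrichment rounds on Protein A beads coated with HGFR-Fc, then FACS. For sorting, cells were labelled for 3 h at room temperature with 1 nM HGFR-Fc and anti-Myc in PBSB containing 1% milk, and the top 50% of antigen-positive cells were gated. Input and round-3 sorted populations were deep sequenced in two replicates. A sequence was called an antigen binder if it appeared in both antigen-positive samples and a non-binder if it appeared only in the input.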

Variant	antigen binding call
YKGKGAGF	binds
SKGKGAGD	binds
SKGRGAGS	binds
DAGKGAGD	no binding
YKGKGFGF	no binding
SKGRSDVF	no binding
SKGKGAGF	binds
YKGKGSGF	binds
DGEGGDWD	no binding
VGRTSFGF	no binding
YKGKGSLF	binds
YKAGGFWF	no binding
YKAGGSLF	binds
VKGRADWF	no binding
VTGEDDVV	no binding
VKGRADAV	no binding
SAGRGDGS	no binding
AATTDSSS	no binding
ARGRGSSS	binds
SRGRGSSS	binds
SRGRGSLS	binds

Variant	antigen binding call
SRGRGVLV	no binding
SGTADSSS	no binding
SEGRGDGA	no binding
AKTKSDGV	no binding
ATGGDSGD	no binding
VEGRGDGA	no binding
YAGRGDGA	no binding
YKGRGVGA	binds
AKGRGDGA	no binding
VKGRGVGA	binds
ARERGDGY	no binding
VRGGSDGY	binds
VRGGGDGY	binds
VTGGDDGY	no binding
VRARGDGY	binds
VAGTGDGY	no binding
VEARGDGA	no binding
VRGGDDGV	no binding
VTGGGDGS	no binding
DAERTDGV	no binding
AEAGADVV	no binding

Variant	antigen binding call
YRRRGSLA	binds
VRRRGALA	binds
VAEKGALA	no binding
YTREGAVA	no binding
YRREGSLA	binds
VTEGGALA	no binding
YRRRGALA	binds
YAREGSGA	no binding
VKGRADSV	no binding
YREETSGA	no binding
YRRGGALA	binds
YRRRSSLA	binds
FRAGGAGA	binds
FRARGAGA	binds
FEAGDSGA	no binding
ARARGSGA	no binding
FRAGGSGA	binds
FKAGGSGA	no binding
FAARDSGA	no binding
FRARGSGA	binds
